The values that follow come from PubChem BioAssay.

Structures are written as SMILES. Where “and” joins values, the source holds several entries; their conditions need not be identical. Equal values may be shown once. Calls of active or inactive are those of the source. The rule behind the calls is not given here.

The nature of test [1]: liver-stage malaria parasite load reduction – cell-based, known kinase inhibitor set, luminescence, hepatoma host viability (AID 624392).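 Note: infected cells incubated roughly two days before readout.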 Particulars: Plasmodium liver stage in hepatoma cells, luciferase luminescence, concentration not given here; liver cell % of control: measured here: host liver cell viability; parasite % of control: stronger effect = lower value.
Test [2] can be described thus: altered dexamethasone sensitivity, NF-kB reporter, cell-based, luciferase, IL-1B stimulus (AID 624486).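 For percent of negative control (+Dex): 100% = mean signal of vehicle control wells on the plate.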 To be noted: IL-1B + dexamethasone, luminescence; percent of negative control (+Dex): actives lie on both sides, concentration not given here; z-score: measured here: IL-1B alone, no Dex.
Test [3] addresses Cellular tumor antigen p53 (Homo sapiens) (UniProt P04637). Description: GFP-p53 level modulators in HPV16+ cells – imaging, known kinase inhibitor set, EGFP/DsRed ratio (AID 1053116).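 Note: cells exposed to compounds for 24 h at 37 °C before reading.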 Particulars: GFP-p53 stability, stronger effect = higher value; EGFP object count: measured here: GFP-p53 positive objects count.
Test [4] can be described thus: inducers of IRF3 signaling, differentiated THP-1 – cell-based, PMA-stimulated THP-1, luminescence (AID 1053176). Particulars: PMA-differentiated THP-1, IRF3 reporter luminescence; stronger effect = higher value.

Chain of Cellular tumor antigen p53 (Homo sapiens) (P04637 whole entry, looked up): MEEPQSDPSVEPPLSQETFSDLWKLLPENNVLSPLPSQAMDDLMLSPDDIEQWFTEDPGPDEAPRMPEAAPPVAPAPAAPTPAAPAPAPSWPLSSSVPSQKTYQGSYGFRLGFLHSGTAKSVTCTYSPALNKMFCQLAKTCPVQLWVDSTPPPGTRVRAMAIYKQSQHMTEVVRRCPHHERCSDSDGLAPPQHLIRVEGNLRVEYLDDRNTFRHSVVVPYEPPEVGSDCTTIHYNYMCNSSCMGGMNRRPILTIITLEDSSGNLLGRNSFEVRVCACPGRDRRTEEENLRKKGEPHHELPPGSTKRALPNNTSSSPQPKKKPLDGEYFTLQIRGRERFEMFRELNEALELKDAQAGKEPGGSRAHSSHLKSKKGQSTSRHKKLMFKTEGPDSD

For `Cn1cc(C2=C(Sc3ccccc3)C(=O)NC2=O)c2ccccc21`, in test [1], the liver cell % of control was determined as 92.3% and the parasite % of control is 50.7% (inactive). Further, in test [2], the percent of negative control (+Dex) is 99.5% (inactive) and the z-score was 0.02. Further, in test [3], the EGFP object count was found to be 2.5 and the EGFP/DsRed ratio is 0.0664 (inactive). Further, the fraction signal in test [4] was 0.008 (inactive).
Consider `COc1ccc(C2=C(c3cn(C)c4ccccc34)C(=O)NC2=O)cc1OC`, for which, in test [1], the liver cell % of control came to 215% and the parasite % of control is 12.7% (inactive). In test [2], the percent of negative control (+Dex) is 100% (inactive) and the z-score was -0.425. Further, in test [3], the EGFP object count was 13 and the EGFP/DsRed ratio is 0.28 (inactive). For the same molecule, the fraction signal in test [4] was -0.003 (inactive).
With `Cn1cc(C2=C(c3cn(C)c4c([N+](=O)[O-])cccc34)C(=O)NC2=O)c2ccccc21`, in test [1], the liver cell % of control came to 78.7% and the parasite % of control was 22.7% (inactive). Besides, in test [2], the percent of negative control (+Dex) is 102% (inactive) and the z-score was -0.03. Also, in test [3], the EGFP object count turned out to be 18.5 and the EGFP/DsRed ratio is 0.137 (inactive). Besides, in test [4], the fraction signal is -0.005 (inactive).
`Cn1c(=O)c(Oc2ccc(F)cc2F)cc2cnc(NC(CO)CO)nc21`: in test [1], the liver cell % of control turned out to be 113% and the parasite % of control was 64.2% (inactive). Besides, in test [2], the percent of negative control (+Dex) was 108% (inactive) and the z-score amounted to 0.05. For the same molecule, in test [3], the EGFP object count came to 2.5 and the EGFP/DsRed ratio is 0.0637 (inactive). For the same molecule, the fraction signal in test [4] was 0.0035 (inactive).
Consider `COc1cc[nH]c1C=C1C(=O)Nc2ccc(F)c(C#CC3(O)CCNCC3)c21`, for which, in test [1], the liver cell % of control worked out at 70.4% and the parasite % of control was 10.7% (inactive). In test [2], the percent of negative control (+Dex) is 108% (inactive) and the z-score is -2.18. For the same molecule, in test [3], the EGFP object count turned out to be 467 and the EGFP/DsRed ratio is 3.03 (inactive). In addition, the fraction signal in test [4] is -0.005 (inactive).
For `CCn1c(=O)c(Oc2ccc(F)cc2F)cc2cnc(NC3CCOCC3)nc21`, in test [1], the liver cell % of control is 103% and the parasite % of control is 55.7% (inactive). In test [2], the percent of negative control (+Dex) is 85.5% (inactive) and the z-score was -0.82. For the same molecule, in test [3], the EGFP object count worked out at 3.5 and the EGFP/DsRed ratio is 0.0988 (inactive). The fraction signal in test [4] was -0.005 (inactive).
With `CN(C)CC1CCn2c(c(C3=C(c4cn(C)c5ccccc45)C(=O)NC3=O)c3ccccc32)C1` (stereo not given), in test [1], the liver cell % of control was 80.7% and 77.1%; the parasite % of control is 27.7% (inactive) and 36.4% (inactive). For the same molecule, in test [2], the percent of negative control (+Dex) is 97% (inactive) and 96.5% (inactive); the z-score was -0.715 and -0.17. Moreover, in test [3], the EGFP object count was 13.5 and 7.5; the EGFP/DsRed ratio was 0.0249 (inactive) and 0.0159 (inactive). The fraction signal in test [4] is -0.0005 (inactive) and -0.0055 (inactive).
As for `O=[N+]([O-])c1ccc2c(c1)C(c1ccccc1Cl)=Nc1cn[nH]c1N2`, in test [1], the liver cell % of control turned out to be 101% and the parasite % of control is 21.4% (inactive). In addition, in test [2], the percent of negative control (+Dex) was 109% (inactive) and the z-score was -0.52. Also, in test [3], the EGFP object count came out at 12 and the EGFP/DsRed ratio was 0.495 (inactive). The fraction signal in test [4] was -0.005 (inactive).
Take `Cn1cc(C2=C(c3cn(CCCO)c4ccccc34)C(=O)NC2=O)c2ccccc21`: in test [1], the liver cell % of control stood at 101% and the parasite % of control was 33.3% (inactive). In test [2], the percent of negative control (+Dex) is 115% (inactive) and the z-score is -0.1. Moreover, in test [3], the EGFP object count stood at 9.5 and the EGFP/DsRed ratio is 0.221 (inactive). The fraction signal in test [4] was 0.0055 (inactive).
Regarding `CN1CC2Cc3c(C4=C(c5cn(C)c6ccccc56)C(=O)NC4=O)c4ccccc4n3CC2C1` (stereo not given), in test [1], the liver cell % of control was 79.3% and 90.1%; the parasite % of control is 36.7% (inactive) and 27% (inactive). In test [2], the percent of negative control (+Dex) was 98.5% (inactive); the z-score is -0.62 and -0.215. Also, in test [3], the EGFP object count is 2.5 and 3.5; the EGFP/DsRed ratio was 0.0121 (inactive) and 0.0134 (inactive). The fraction signal in test [4] is -0.005 (inactive) and -0.0135 (inactive).
Turning to `Cn1cc(C2=C(c3cn(CCCCCN)c4ccccc34)C(=O)NC2=O)c2ccccc21`, in test [1], the liver cell % of control was found to be 105% and the parasite % of control was 35.6% (inactive). Moreover, in test [2], the percent of negative control (+Dex) was 99.5% (inactive) and the z-score stood at 0.77. Also, in test [3], the EGFP object count came out at 13.5 and the EGFP/DsRed ratio is 0.639 (inactive). Besides, the fraction signal in test [4] was 0.0035 (inactive).
As for `Cn1cc(C2=C(NN3CCOCC3)C(=O)NC2=O)c2ccccc21`, in test [1], the liver cell % of control is 102% and the parasite % of control was 52.1% (inactive). Also, in test [2], the percent of negative control (+Dex) was 101% (inactive) and the z-score was 0.61. Further, in test [3], the EGFP object count was 7 and the EGFP/DsRed ratio was 0.147 (inactive). In test [4], the fraction signal is -0.016 (inactive).
As to `Fc1ccc(-c2c(-c3ccncc3)n(CCN3CCOCC3)c3cccnc23)cc1`, in test [1], the liver cell % of control was determined as 113% and the parasite % of control was 63.8% (inactive). Further, in test [2], the percent of negative control (+Dex) was 91.5% (inactive) and the z-score was 0.395. Moreover, in test [3], the EGFP object count came to 1.5 and the EGFP/DsRed ratio is 0.18 (inactive). Besides, the fraction signal in test [4] is -0.0075 (inactive).
As for `Cc1ccccc1C1=C(c2cn(C)c3ccccc23)C(=O)NC1=O`, in test [1], the liver cell % of control came out at 136% and the parasite % of control was 37% (inactive). In test [2], the percent of negative control (+Dex) is 96% (inactive) and the z-score is -1.4. Moreover, in test [3], the EGFP object count was 22 and the EGFP/DsRed ratio was 0.4 (inactive). Moreover, the fraction signal in test [4] is 0.0035 (inactive).
Turning to `Cn1c(=O)c(Oc2ccc(F)cc2)cc2cnc(NC3CCOCC3)nc21`, in test [1], the liver cell % of control is 106% and the parasite % of control was 64.1% (inactive). Also, in test [2], the percent of negative control (+Dex) is 104% (inactive) and the z-score worked out at 0.86. In test [3], the EGFP object count came to 3.5 and the EGFP/DsRed ratio was 0.251 (inactive). In test [4], the fraction signal is -0.0055 (inactive).
As for `Nc1c(C(=O)c2cccc(CCS(N)(=O)=O)c2)cnn1-c1ccc(F)cc1`, in test [1], the liver cell % of control was 92.4% and the parasite % of control was 53.8% (inactive). Moreover, in test [2], the percent of negative control (+Dex) is 105% (inactive) and the z-score worked out at 0.275. In test [3], the EGFP object count was determined as 2 and the EGFP/DsRed ratio was 0.0563 (inactive). In test [4], the fraction signal is 0.0055 (inactive).
For `O=C1NC(=O)C(=Cc2ccc3ncccc3c2)S1`, in test [1], the liver cell % of control came to 98% and the parasite % of control is 60.7% (inactive). For the same molecule, in test [2], the percent of negative control (+Dex) is 126% (active) and the z-score was 3.21. In test [3], the EGFP object count came to 5 and the EGFP/DsRed ratio is 0.206 (inactive). For the same molecule, the fraction signal in test [4] is 0.005 (inactive).
For `Cn1cc(C2=C(c3cn(CCSC(=N)N)c4ccccc34)C(=O)NC2=O)c2ccccc21`, in test [1], the liver cell % of control was found to be 92.2% and the parasite % of control was 26.4% (inactive). For the same molecule, in test [2], the percent of negative control (+Dex) was 96.5% (inactive) and the z-score came to 0.445. For the same molecule, in test [3], the EGFP object count was found to be 2.5 and the EGFP/DsRed ratio is 0.00335 (inactive). Also, in test [4], the fraction signal is -0.018 (inactive).
Regarding `Cn1c(-c2ccncc2)c(-c2ccc(F)cc2)c2ncccc21`, in test [1], the liver cell % of control amounted to 100% and the parasite % of control was 44.7% (inactive). Also, in test [2], the percent of negative control (+Dex) is 104% (inactive) and the z-score came out at 1.04. Moreover, in test [3], the EGFP object count stood at 3 and the EGFP/DsRed ratio was 0.0799 (inactive). Moreover, the fraction signal in test [4] was -0.0005 (inactive).
For the molecule `O=C1NC(=NCCc2ccccc2Cl)SC1=Cc1ccc2ncccc2c1`, in test [1], the liver cell % of control turned out to be 121% and the parasite % of control was 44.8% (inactive). In test [2], the percent of negative control (+Dex) was 90% (inactive) and the z-score came out at 0. In test [3], the EGFP object count amounted to 4.5 and the EGFP/DsRed ratio was 0.105 (inactive). For the same molecule, the fraction signal in test [4] was -0.003 (inactive).
